Data on 33 molecules can be found in PubChem BioAssay (NCATS).

Inconclusive results are not listed. Values without a mark were called inactive. Active and inactive are the calls of the source. Calls follow the shape of the dose curve; as a rule, active = well fitted inhibition curve with a large enough effect; inconclusive = small, poorly fitted or top-dose-only effect; inactive = flat fitted curve, though single readings scatter.

One assay deals with CRL-7250. Briefly: Cytotoxic Profiling of Annotated Libraries Using Quantitative High-Throughput Screening (AID 1296008). Also: nearly all actives have a fitted effect of over 60% in size. The following applies: Five cell lines viability, CellTiter-Glo ATP luminescence, 48-72 h; max response: hits give low values. In outline: (§1)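 Compounds were pin-transferred onto cells and incubated 48 or 72 hr at 37 degree Celsius, 95% humidity. CellTiter-Glo was added, plates sat 10 min at room temperature, then ATP-coupled luminescence was imaged as the viability read-out.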
(Cellular ATP, detected with luciferase, serves as a proxy for viable cell number.)

Another assay deals with HEK293. Described as above. The following applies: Five cell lines viability, CellTiter-Glo ATP luminescence, 48-72 h; max response: hits give low values. In outline: as §1
% is scaled to controls: 0 for no effect and ±100 for the full control effect; potency is read from the fitted curve at half-maximal effect.

Take `CCCN1CCN(c2ccc(C(=O)NC3(C(=O)NCC#N)CCCCC3)cc2)CC1`: the max response is -0.563% in the assay with CRL-7250 and -5.14% with HEK293.
For `CC1=C2C[C@H]3O[C@@]3(C)CCC3O[C@@]3(C)C[C@@]2(O)OC1=O` (stereo partly specified), the result in the assay on CRL-7250 was inactive. Moreover, in the assay on HEK293, the max response was -4.05%.
Turning to `C=C1C(=O)OC2CC3(C)C(CC12)C(C)=CC(O)C3OC(C)=O` (stereo unspecified), the max response was -3.42% with CRL-7250 and -3.84% with HEK293.
As to `COc1cc(N)c(Cl)cc1C(=O)NC[C@@H]1CCN2CCC[C@@H]12`, the max response in the assay with CRL-7250 is -16.7%; in the assay with HEK293, -3.94%.
`C=CC(=O)Nc1cccc(CN2C(=O)N(c3c(Cl)c(OC)cc(OC)c3Cl)Cc3cnc(NCCCCN(CC)CC)nc32)c1`: the Potency with CRL-7250 is 10.3 µM (active); in the assay with HEK293, 16.4 µM (active).
As to `O=C1CSc2ccccc2N1Cc1cccc(C(F)(F)F)c1`, the max response is -9.14% in the assay with CRL-7250 and -20.3% in the assay with HEK293.
`COc1ccc(-c2ccc(-c3cn(C(=O)N4CCCCC4c4ccccc4)nn3)cc2)cc1` (stereo unspecified): in the assay with CRL-7250, the outcome was inactive. In the assay with HEK293, the max response is 1.03%.
As to `C/C=C/C(O)C1OC(=O)CC1Nc1ccc(C(=O)O)cc1` (stereo unspecified), the values for the max response with CRL-7250 and with HEK293 were 4.31% and 4.45%, respectively.
With `COC(=O)C1=CO[C@@H](O)C2C(CO)=CCC12` (stereo partly specified), the max response is -9.24% with CRL-7250 and 4.75% with HEK293.
Taken in the same sequence, the figures for `COc1cc2c(c(OC)c1CC=C(C)C)C[C@H](c1ccc(O)cc1O)CO2` were -5.34% and 0.883%.
As for `C=C(C)C1CCC2(C(=O)O[C@@H]3O[C@H](CO[C@@H]4O[C@H](CO)[C@@H](O)[C@H](O)[C@H]4O)[C@@H](O)[C@H](O[C@@H]4O[C@@H](C)[C@H](O)[C@@H](O)[C@H]4O)[C@H]3O)CCC3(C(=O)O)C(CCC4C5(C)CCC(O)C(C)(C)C5CCC43C)C12` (stereo partly specified), the result with CRL-7250 and with HEK293 was inactive.
Regarding `CC/C=C\CCO[C@@H]1O[C@H](CO)[C@@H](O)[C@H](O)[C@H]1O`, the values for the max response in the assay on CRL-7250 and with HEK293 were -3.17% and 0.0515%, respectively.
As for `CC1CC(C(O)C(C)(C)O)OC2CC3(C)C4(C)CCC5C(C)(C)C(=O)CCC5(C)C4CCC3(O)C12O` (stereo unspecified), the figures for the max response in the assay with CRL-7250 and in the assay on HEK293 were 3.36% and -2.59%, respectively.
`CCC(C)C(=O)OC1CC(C)C=C2C=CC(C)C(CCC(O)CC(O)CC(=O)O)C21` (stereo unspecified): in the assay with CRL-7250, the Potency is 7.09 µM (active). For the same molecule, in the assay on HEK293, the max response was -0.653%.
For the molecule `COc1cc(C(=O)OC[C@@]2(O)CO[C@@H](O[C@H]3[C@H](Oc4ccc(C(=O)O)cc4OC)O[C@H](CO)[C@@H](O)[C@@H]3O)[C@@H]2O)ccc1O`, the max response was -0.15% in the assay with CRL-7250 and -19.1% in the assay on HEK293.
The corresponding values for `CC(C)CC1NC(=O)C2CC3(O)c4ccccc4NC3N2C1=O` (stereo unspecified) are -2.34% and 2.06%.
`CC1=C(CO)C(=O)O[C@@H]([C@@H](C)[C@H]2CC[C@H]3[C@@H]4C[C@H]5O[C@]56[C@@H](O)C=CC(=O)[C@]6(C)[C@H]4CC[C@]23C)C1`: the results for the Potency in the assay with CRL-7250 and in the assay on HEK293 were 3.99 µM (active) and 1.12 µM (active), respectively.
Regarding `CC(C)=CCC(O)/C(C)=C/CO[C@@H]1O[C@H](CO)[C@@H](O)[C@H](O)[C@H]1O` (stereo partly specified), the call in the assay on CRL-7250 was inactive. The max response in the assay on HEK293 was -0.719%.
Consider `O=C(O)/C=C/c1ccc(O)c(O[C@@H]2O[C@H](CO)[C@@H](O)[C@H](O)[C@H]2O)c1`, for which the molecule was classed as inactive with CRL-7250. Further, in the assay with HEK293, the max response is -13.2%.
As for `c1ccc(-c2ncc(CN3CCN(c4ncccn4)CC3)[nH]2)cc1`, the max response is -0.931% in the assay on CRL-7250 and 0.625% with HEK293.
For `CC(=O)C1=CCC2C3CCC4CC(O[C@@H]5O[C@H](CO)[C@@H](O[C@@H]6O[C@@H](C)[C@H](O)[C@@H](O)[C@H]6O)[C@H](O)[C@H]5O[C@@H]5O[C@H](CO)[C@@H](O)[C@H](O)[C@H]5O)CCC4(C)C3CCC12C` (stereo partly specified), the max response was -10.3% with CRL-7250 and -11.1% in the assay on HEK293.
Taken in the same sequence, the figures for `CC/C=C\CC1C(=O)C=CC1(CCCCCCCC(=O)O)OC(C)=O` (stereo unspecified) were -0.322% and 2.73%.
Take `CC(=O)OC1C(O)C2C(C)C3=CC(=O)OC3(O)CC2C2(C)CCCC(C)(CO)C12` (stereo unspecified): the molecule was called inactive in the assay on CRL-7250. The max response in the assay with HEK293 is -10%.
For the molecule `O=C(NCc1ccccn1)Nc1nnc(-c2ccco2)o1`, the max response is 0.451% in the assay with CRL-7250 and -0.62% in the assay with HEK293.
Regarding `CN[C@H](C(=O)N[C@H](C(=O)N(C)[C@H](/C=C(\C)C(=O)O)C(C)C)C(C)(C)C)C(C)(C)c1ccccc1`, the figures for the Potency with CRL-7250 and in the assay with HEK293 were 0.0052 µM (active) and 0.0073 µM (active), respectively.
As to `CC1CCC2(OC1)OC1CC3C4CC=C5CC(O)CC(O[C@@H]6OC[C@@H](O)[C@H](O)[C@H]6O)C5(C)C4CCC3(C)C1(O)C2C` (stereo partly specified), in the assay on CRL-7250, the molecule was called inactive. For the same molecule, the max response in the assay on HEK293 was 3.32%.
As for `C=C1C(=O)O[C@@H]2C[C@H](C)[C@@]3(O)C=C(C(C)=O)[C@]4(CC3C[C@H]12)C(=O)O[C@H]1C[C@@H](C)C(CCC(C)=O)=CC[C@H]14` (stereo partly specified), the result in the assay on CRL-7250 was inactive. In the assay with HEK293, the max response was -5.38%.
Turning to `COc1ccccc1NC(=O)OCC1CCN(C(=O)OC(C)(C)C)CC1`, the max response in the assay with CRL-7250 is -0.083%; in the assay on HEK293, -0.473%.
Taken in the same sequence, the figures for `N#Cc1cc(F)cc(-c2nc(-c3ccccn3)no2)c1` were 1.54% and -8.23%.
With `CC(NC(=O)C(O)C(C)C)C(=O)NC1C(=O)N(C)CCc2ccccc21` (stereo unspecified), in the assay on CRL-7250, the max response is -0.526%. In the assay with HEK293, the outcome was inactive.
With `C/C=C/C=C/C(O)=C1\C(=O)[C@]2(C)C3C(C(=O)CC/C=C/C)=C(O)C4(C)C1[C@]1(C)O[C@@]4(O)[C@@]3(C)O[C@@]12O`, the values for the max response in the assay with CRL-7250 and in the assay on HEK293 were -4.26% and -0.736%, respectively.
With `CCC(O)C(C)C1CCC(C(C)C(=O)O)O1` (stereo unspecified), in the assay with CRL-7250, the molecule was classed as inactive. Moreover, in the assay with HEK293, the max response was -7.28%.
For `CC(C)c1cc2c(c(O)c1O)[C@@]13CCCC(C)(C)[C@@H]1[C@H](OC3=O)C2=O`, the results for the max response in the assay on CRL-7250 and with HEK293 were 0.881% and -6.57%, respectively.
